An excerpt weighted towards active compounds, which were near 1.1% of everything screened.
RE007 growth inh – less growth of the S. pombe RE007 Vpr strain; hit rate 0.21% among 360,000; S. pombe RE007 Vpr strain, BacTiter-Glo ATP luminescence, 24 h; Potency, µM (top dose mostly 92.2 µM), for inactives: at the top dose activity change, negative = less growth, most hits filed as inhibitors; AID 651644; active = well fitted falling curve with a large enough effect; inconclusive = small, poorly fitted or top-dose-only effect; inactive = no such curve, though single readings can be large or run the other way; also: % is scaled to controls: 0 for no effect and ±100 for the full control effect; nearly all actives have a fitted effect of over 50% in size
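Fission yeast strain RE007, carrying one chromosomally integrated HIV-1 vpr copy, was seeded at OD 0.01 in PMG+AL medium with 23 nL pinned compound. After 24 h at 30 °C and 99% humidity, viability was read by BacTiter-Glo luminescence.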
LmPK inhibitor – LmPK (Leishmania mexicana) enzyme inhibition. purified LmPK, Kinase-Glo ATP luminescence, 1 h. Potency, µM (highest dose often 57.5 µM), inactives show top-dose activity change, negative = inhibition, usual class: inhibitors. hit rate 0.37% among 290,000; also: % is scaled to controls: 0 for no effect and ±100 for the full control effect
Target sequence (Q27686 whole entry, looked up): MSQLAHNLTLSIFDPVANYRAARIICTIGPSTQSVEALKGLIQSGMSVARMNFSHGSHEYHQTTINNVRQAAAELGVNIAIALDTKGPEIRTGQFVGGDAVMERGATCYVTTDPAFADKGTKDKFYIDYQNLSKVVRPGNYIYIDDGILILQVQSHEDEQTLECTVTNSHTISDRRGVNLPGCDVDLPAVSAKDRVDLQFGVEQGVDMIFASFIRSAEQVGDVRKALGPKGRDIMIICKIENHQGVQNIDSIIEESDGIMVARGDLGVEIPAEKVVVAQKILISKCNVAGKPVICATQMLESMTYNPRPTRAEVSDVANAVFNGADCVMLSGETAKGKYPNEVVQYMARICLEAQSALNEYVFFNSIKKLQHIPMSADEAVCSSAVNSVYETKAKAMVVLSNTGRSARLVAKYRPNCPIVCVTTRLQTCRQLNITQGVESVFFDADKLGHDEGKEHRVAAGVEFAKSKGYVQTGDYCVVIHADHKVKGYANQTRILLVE
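0.1 nM LmPK, 0.5 mM PEP, 0.1 mM ADP; 50 mM imidazole pH 7.2, 7 mM MgCl2, 50 mM KCl; 1 h RT. Kinase-Glo luminescence readout, normalized to no-enzyme (full inhibition) and uninhibited wells.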
FBPA Giardia inh – inhibitors of Giardia lamblia fructose-1,6-bisphosphate aldolase | purified Giardia FBPA | AID 2451 | hit rate 0.71% among 290,000 | Potency, µM (highest dose often 59.6 µM), for the others: at the top dose activity, negative = inhibition, usual class: inhibitors | A8B2U2; also: % is scaled to controls: 0 for no effect and ±100 for the full control effect; nearly all actives have a fitted effect of over 55% in size
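40 nM FBPA preincubated 10 min at RT with compound (up to 57.5 uM final), then substrate plus GAPDH/TPI/NAD/arsenate coupling and diaphorase/resazurin added. Fluorescence read after 20 min at RT, 525/598 nm.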
TbPYK inhibitor – T. brucei pyruvate kinase inhibition; Q57TT1; TbPYK enzyme, Kinase-Glo Plus ATP luminescence, 45 min; AID 624173; Potency, µM (doses to about 76.8 µM), for inactives: at the highest dose activity, negative = inhibition, hits mostly inhibitors; hit rate 0.12% among 410,000; also: % is scaled to controls: 0 for no effect and ±100 for the full control effect; nearly all actives have a fitted effect of over 50% in size
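Readout: single end-point luminescence (Kinase-Glo Plus, 10 min). Reaction conditions were TbPYK/substrate plus 130 uM ADP, 45 min at RT, pH 7.2 TEA buffer. No-enzyme wells served as controls, and data were normalized before concentration-response fitting.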
SARS PLpro yeast – blocks SARS-CoV papain-like protease in a yeast assay; hit rate 0.19% among 330,000; Potency, µM (highest dose often 32.9 µM), without a hit: at the top dose activity, positive = growth rescue, most hits filed as activators; S. cerevisiae expressing SARS-CoV PLpro, growth rescue; AID 485353; calls by dose curve; also: 0% is about no effect; nearly all actives have a fitted effect of over 55% in size
Numbers without * were called inactive; [ ] = remark or other dose. Unless noted, calls follow the shape of the dose curve; as a rule, active = well fitted curve in the direction sought with a large enough effect; inconclusive = small, poorly fitted or top-dose-only effect, or another doubt; inactive = no such curve, though single readings can be large; an effect the other way counts as inactive or inconclusive. Potency is read from the fitted curve at half-maximal effect.

Screening CC(C)(C)c1ccc(OCC(=O)NCC2(N3CCOCC3)CCCCC2)cc1 returned TbPYK inhibitor 6.5%.
Screening CC(C)Cn1c(-c2csc(C(C)C)c2)n[nH]c1=S returned RE007 growth inh 127.0%, LmPK inhibitor -0.1%, FBPA Giardia inh 9.3%, TbPYK inhibitor -1.2% and SARS PLpro yeast -1.8%.
For COc1ccc(-c2n[nH]c(=S)n2-c2ccc(C)cc2)cc1OC the results were RE007 growth inh -6.2%, LmPK inhibitor 14.1µM*, FBPA Giardia inh 25.7%, TbPYK inhibitor 5.01µM* and SARS PLpro yeast 1.4%.
Screening COc1cccc(/C=N/N2CCOCC2)c1O returned RE007 growth inh -17.1%, LmPK inhibitor inconclusive, FBPA Giardia inh 2.6%, TbPYK inhibitor -20.4% and SARS PLpro yeast -0.7%.
Screening S=c1[nH]nc(-c2cccnc2)n1-c1ccccc1 returned RE007 growth inh -8.8%, LmPK inhibitor -24.8%, FBPA Giardia inh -22.6%, TbPYK inhibitor inconclusive and SARS PLpro yeast 5.4%.
`COc1cc(CC(C)N)c(OC)cc1C` (stereo unspecified) gave TbPYK inhibitor -8.8%[157 µM].
For O=C(Nc1ccccc1)C(Cl)C(=O)c1ccccc1 (stereo unspecified) the results were RE007 growth inh 7.08µM*, LmPK inhibitor 10.5%, FBPA Giardia inh -12.2%, TbPYK inhibitor -30.4% and SARS PLpro yeast -24.8%.
`CC(C)(C)c1ccc(O)c(N=Cc2cc3c(cc2[N+](=O)[O-])OCO3)c1` gave RE007 growth inh 8.9%, LmPK inhibitor 1.58µM*, FBPA Giardia inh 3.4%, TbPYK inhibitor inconclusive and SARS PLpro yeast 0.1%.
`Cc1ccc(C=C2C(=O)c3ccccc3C2=O)o1` gave RE007 growth inh -3.0%, LmPK inhibitor 4.47µM*, FBPA Giardia inh 4.0%, TbPYK inhibitor inconclusive and SARS PLpro yeast inconclusive.
Screening COc1ccc2nc(NC(=O)c3cccs3)sc2c1 returned RE007 growth inh inconclusive, LmPK inhibitor 12.6µM*, FBPA Giardia inh 2.2%, TbPYK inhibitor 3.9% and SARS PLpro yeast -3.8%.
O=C(O)c1ccc(-n2c(-c3ccc(Br)cc3)n[nH]c2=S)cc1 was read as RE007 growth inh 1.0%, LmPK inhibitor 7.08µM*, FBPA Giardia inh 1.0%, TbPYK inhibitor inconclusive and SARS PLpro yeast -6.0%.
Screening COc1ccccc1C(=O)NCCC(=O)Nc1nc2ccccc2[nH]1 returned RE007 growth inh -5.5%, TbPYK inhibitor -2.7% and SARS PLpro yeast -3.6%.
S=c1[nH]nc(COc2ccc3c(c2)OCO3)n1-c1ccccc1 was read as RE007 growth inh 2.1%, LmPK inhibitor inconclusive, FBPA Giardia inh 5.6%, TbPYK inhibitor inconclusive and SARS PLpro yeast -9.8%.
For COc1ccc(-c2n[nH]c(=S)n2-c2ccc3c(c2)OCCO3)cc1OC the results were RE007 growth inh 4.5%, LmPK inhibitor inconclusive, FBPA Giardia inh -6.5%, TbPYK inhibitor inconclusive and SARS PLpro yeast 1.6%.
COc1ccccc1Nc1nnc(SCC2CCCCO2)s1 (stereo unspecified) was read as RE007 growth inh -21.0%, LmPK inhibitor 14.1µM*, FBPA Giardia inh -17.8%, TbPYK inhibitor -14.5% and SARS PLpro yeast 2.6%.
`COc1ccc2c(c1)CCc1cn3nc(C)cc3nc1-2` gave RE007 growth inh -21.8%, LmPK inhibitor 1.8%, FBPA Giardia inh 17.7µM*, TbPYK inhibitor 0.7% and SARS PLpro yeast 0.2%.
For Cc1cccc(-n2c(-c3ccncc3)n[nH]c2=S)c1 the results were RE007 growth inh 7.7%, LmPK inhibitor 14.1µM*, FBPA Giardia inh -27.5%, TbPYK inhibitor inconclusive and SARS PLpro yeast 2.3%.
`Cc1nn(-c2ccccc2)c2nc(C3CC3)cc(C(=O)Nc3cccc(F)c3)c12` gave TbPYK inhibitor -6.3%.
`S=c1[nH]nc(-c2ccc(Cl)cc2)n1-c1cccnc1` gave RE007 growth inh 22.6%, LmPK inhibitor 11.2µM*, FBPA Giardia inh -3.6%, TbPYK inhibitor inconclusive and SARS PLpro yeast 1.4%.
Screening CCN1CCN(Cc2cc(OC)c(OC)cc2[N+](=O)[O-])CC1 returned RE007 growth inh 4.8%, LmPK inhibitor -1.9%, FBPA Giardia inh inconclusive, TbPYK inhibitor -1.4% and SARS PLpro yeast 4.0%.
For NC(=O)C1CCN(C2CC(=O)N(c3ccc(F)c(Cl)c3)C2=O)CC1 (stereo unspecified) the results were RE007 growth inh 10µM*, LmPK inhibitor -6.2%, FBPA Giardia inh 4.2%, TbPYK inhibitor 0.5% and SARS PLpro yeast -39.8%.
For Cc1ccc(C)c(N=Cc2cc3c(cc2[N+](=O)[O-])OCO3)c1 the results were RE007 growth inh -4.5%, LmPK inhibitor -5.0%, FBPA Giardia inh 3.15µM*, TbPYK inhibitor -2.5% and SARS PLpro yeast -0.5%.
Screening COc1ccccc1C(=O)Nc1nc2ccccc2[nH]1 returned RE007 growth inh inconclusive, LmPK inhibitor 11.2µM*, FBPA Giardia inh -9.3%, TbPYK inhibitor 10µM* and SARS PLpro yeast -15.7%.
For c1ccc(-c2noc(-c3ccc4ccccc4c3)n2)nc1 the results were RE007 growth inh inconclusive, LmPK inhibitor 6.31µM*, FBPA Giardia inh 1.4%, TbPYK inhibitor -18.0% and SARS PLpro yeast -13.5%.
CCOc1ccc(C(=O)CCN2CCCCCC2)cc1 was read as RE007 growth inh 15.8µM*, LmPK inhibitor -5.8%, FBPA Giardia inh -6.7%, TbPYK inhibitor -19.8% and SARS PLpro yeast -10.5%.
O=C1C(=Cc2cccs2)C(=O)c2ccccc21 was read as LmPK inhibitor 14.1µM*, FBPA Giardia inh inconclusive, TbPYK inhibitor -19.3% and SARS PLpro yeast -36.6%.
O=C(Nc1ccc(Cl)cc1)Nc1ccc(Cl)c(C(F)(F)F)c1 was read as TbPYK inhibitor -5.1%.
For COc1cc([N+](=O)[O-])c(OC)cc1SCc1n[nH]c(=S)n1-c1ccc(F)cc1 the results were RE007 growth inh -10.6%, LmPK inhibitor inconclusive, FBPA Giardia inh 2.6%, TbPYK inhibitor inconclusive and SARS PLpro yeast 0.7%.
For CCOC(=O)CN1C(=O)c2ccccc2Sc2ncccc21 the results were RE007 growth inh 4.3%, LmPK inhibitor 4.8%, FBPA Giardia inh 6.0%, TbPYK inhibitor 2.1% and SARS PLpro yeast 0.3%.
`COC(=O)N1CCN(/[N+]([O-])=N/Oc2ccc([N+](=O)[O-])cc2[N+](=O)[O-])CC1` gave FBPA Giardia inh 0.1%.
`CCC(Nc1ccc(-c2nc(-c3ccccn3)no2)cc1[N+](=O)[O-])c1ccccc1` (stereo unspecified) gave TbPYK inhibitor 0.1%.
`CCN1CCN(C(=O)N[C@H](C(=O)N[C@@H]2C(=O)N3[C@@H](C(=O)O)C(C)(C)S[C@@H]23)c2ccccc2)C(=O)C1=O` gave TbPYK inhibitor 8.1%.
Screening Cc1onc(-c2ccccc2Cl)c1-c1nc(-c2ccccn2)no1 returned RE007 growth inh -1.9%, LmPK inhibitor 4.9%, FBPA Giardia inh 9.9%, TbPYK inhibitor -3.9% and SARS PLpro yeast -38.4%.
Screening O=C1C=CC(=O)N1c1ccc(OC(F)F)cc1 returned RE007 growth inh 2.82µM*, LmPK inhibitor 3.1%, FBPA Giardia inh -5.4%, TbPYK inhibitor 11.2µM* and SARS PLpro yeast -135.3%.

High-throughput results as filed in PubChem.
